Measured values reported in PubChem BioAssay.
Active and inactive are the calls of the source.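 Rule for the calls: active = inhibition at or above 50% relative to wild type and mutant plate controls; inactive = inhibition below 50%.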

Assay: inhibitors of Chlamydomonas gravitaxis, primary screen, whole organism, Chlamydomonas reinhardtii, WT vs cilia-less mutant, absorbance, 96-well (AID 463189);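 note: 0% = wild type cc124 cells in DMSO and 100% = ciliumless bld1 mutant cells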
Conditions: OD600 absorbance, 2 days, at 10 µM, stronger effect = higher value
With `C[C@@H]1O[C@H](C[N+](C)(C)C)C[C@H]1O` the inhibition was 3.38% (inactive).
With `CC(C)(C)NCC(O)c1ccccc1Cl` (configuration not stated) the inhibition was 8.05% (inactive).
In the case of `CC(C)(C)c1cc(C=C(C#N)C#N)cc(C(C)(C)C)c1O`, the inhibition was 1.13% (inactive).
For `NCC#Cc1ccccc1`, the inhibition was 1.68% (inactive).
With `COC[C@H]1OC(=O)c2coc3c2[C@@]1(C)C1=C(C3=O)C2CCC(=O)[C@@]2(C)C[C@H]1OC(C)=O` (some centres not stated) the inhibition was 4.09% (inactive).
For `O=S1(=O)N(CCN2CC=C(c3c[nH]c4cc(F)ccc34)CC2)c2cccc3c2N1CCC3`, the inhibition was -4.93% (inactive).
With `C=C(C)[C@H]1Cc2c(ccc3c2O[C@@H]2COc4cc(OC)c(OC)cc4[C@@H]2C3=O)O1` the inhibition was 4.66% (inactive).
